In PubChem BioAssay (Tox21):
Inconclusive results are not listed. The source made the active and inactive calls. Calls come from the whole dose curve; as a rule, active = well fitted curve in the direction sought with a large enough effect in the repeat runs; inconclusive = weak or mixed curves; inactive = no such curve, though single readings can be large; an effect the other way counts as inactive or inconclusive.

Tests used:
[1] = qHTS RealTime-Glo MT Cell Viability Assay in HEK293 cells - 16 hour (AID 1224872); note: top concentration of the series differs between compounds; nearly all actives have a fitted effect of over 50% in size
Summary of the method: (§1)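 Viability tracked continuously by luminescence as live cells reduce a prosubstrate for NanoLuc; HEK293 cells preincubated 5 h, compound-treated at 37 C, and read at 0, 8, 16, 24, 32 and 40 h.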

[2] = qHTS RealTime-Glo MT Cell Viability Assay in HepG2 cells - 8 hour (AID 1224873); note: nearly all actives have a fitted effect of over 55% in size
Summary of the method: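 Real-time viability: cells seeded at 600 per well together with NanoLuc and cell-permeant prosubstrate, compounds added after 5 h incubation. Luminescence tracked at 0, 8, 16, 24, 32 and 40 h of exposure.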

[3] = qHTS RealTime-Glo MT Cell Viability Assay in HEK293 cells - 40 hour (AID 1224874); details: RealTime-Glo luminescence; max response: stronger effect = lower value; note: nearly all actives have a fitted effect of over 50% in size
Summary of the method: (§2)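 600 cells/well were plated with the nonlytic NanoLuc/prosubstrate reagent, pre-incubated 5 h, then given 23 nL of compound in DMSO. Incubation at 37 C for 40 h, with luminescence from viable-cell-reduced substrate read repeatedly from 0 h.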

[4] = A CellTox Green Cytotoxicity Assay to monitor cytotoxicity in HEK293 cells - 24 hour (AID 1224875); note: nearly all actives have a fitted effect of over 45% in size; note: potency is the fitted concentration of half-maximal effect
Summary of the method: (§3)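 HEK293 cells, 600/well, were preincubated 5 hours and then exposed to compounds at 37 C for up to 40 hours. A cell-impermeant cyanine dye staining dead-cell DNA was read by fluorescence at 0, 8, 16, 24, 32 and 40 h time points.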

[5] = A CellTox Green Cytotoxicity Assay to monitor cytotoxicity in HepG2 cells - 16 hour (AID 1224876); note: nearly all actives have a fitted effect of over 45% in size; note: potency is the fitted concentration of half-maximal effect
Summary of the method: (§4)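 HepG2 cells, 600/well, preincubated 5 h with CellTox Green dye, then exposed to Tox21 compounds in DMSO at 37 C for up to 40 h. Dead-cell DNA fluorescence read at the indicated time point.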

[6] = qHTS RealTime-Glo MT Cell Viability Assay in HepG2 cells - 32 hour (AID 1224877); note: nearly all actives have a fitted effect of over 55% in size
Summary of the method: (§5)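 Viability was tracked continuously by NanoLuc luminescence from prosubstrate reduced by living HepG2 cells, at successive time points over 40 h of compound exposure. Cells with reagent were preincubated 5 h at 37 °C before compound addition.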

[7] = A CellTox Green Cytotoxicity Assay to monitor cytotoxicity in HepG2 cells - 24 hour (AID 1224878); note: nearly all actives have a fitted effect of over 45% in size; note: potency is the fitted concentration of half-maximal effect
Summary of the method: as §4

[8] = A CellTox Green Cytotoxicity Assay to monitor cytotoxicity in HepG2 cells - 40 hour (AID 1224879); note: nearly all actives have a fitted effect of over 40% in size; note: potency is the fitted concentration of half-maximal effect
Summary of the method: as §4

[9] = qHTS RealTime-Glo MT Cell Viability Assay in HEK293 cells - 0 hour (AID 1224880); note: top concentration of the series differs between compounds; nearly all actives have a fitted effect of over 45% in size
Summary of the method: as §2

[10] = A CellTox Green Cytotoxicity Assay to monitor cytotoxicity in HEK293 cells - 32 hour (AID 1224881); note: nearly all actives have a fitted effect of over 40% in size; note: potency is the fitted concentration of half-maximal effect
Summary of the method: as §3

[11] = A CellTox Green Cytotoxicity Assay to monitor cytotoxicity in HepG2 cells - 0 hour (AID 1224882); note: nearly all actives have a fitted effect of over 35% in size; note: potency is the fitted concentration of half-maximal effect
Summary of the method: as §4

[12] = A CellTox Green Cytotoxicity Assay to monitor cytotoxicity in HepG2 cells - 32 hour (AID 1224883); note: nearly all actives have a fitted effect of over 50% in size; note: potency is the fitted concentration of half-maximal effect
Summary of the method: as §4

[13] = A CellTox Green Cytotoxicity Assay to monitor cytotoxicity in HEK293 cells - 8 hour (AID 1224884); note: nearly all actives have a fitted effect of over 35% in size; note: potency is the fitted concentration of half-maximal effect
Summary of the method: as §3

[14] = qHTS RealTime-Glo MT Cell Viability Assay in HepG2 cells - 16 hour (AID 1224885); note: nearly all actives have a fitted effect of over 50% in size
Summary of the method: as §5

[15] = qHTS RealTime-Glo MT Cell Viability Assay in HEK293 cells - 24 hour (AID 1224886)
Summary of the method: as §1

[16] = qHTS RealTime-Glo MT Cell Viability Assay in HEK293 cells - 8 hour (AID 1224887)
Summary of the method: as §2

[17] = A CellTox Green Cytotoxicity Assay to monitor cytotoxicity in HEK293 cells - 16 hour (AID 1224888); note: nearly all actives have a fitted effect of over 35% in size; note: potency is the fitted concentration of half-maximal effect
Summary of the method: as §3

[18] = qHTS RealTime-Glo MT Cell Viability Assay in HepG2 cells - 0 hour (AID 1224889); note: nearly all actives have a fitted effect of over 50% in size
Summary of the method: as §5

[19] = A CellTox Green Cytotoxicity Assay to monitor cytotoxicity in HepG2 cells - 8 hour (AID 1224890); note: nearly all actives have a fitted effect of over 45% in size; note: potency is the fitted concentration of half-maximal effect
Summary of the method: as §4

[20] = qHTS assay to identify small molecule antagonists of the estrogen receptor alpha (ER-alpha) signaling pathway using the BG1 cell line in the presence of 0.1 nM 17-beta-estradiol - cell viability counter screen (AID 1259241); note: nearly all actives have a fitted effect of over 40% in size
Summary of the method: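 In this screen, hormone-deprived VM7Luc4E2 cells were seeded at 4,000 per well, dosed with compound and 0.1 nM estradiol final, and incubated 22 hr at 37C and 5% CO2; fluorogenic live-cell protease signal reported viability.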
% is set by controls: 0 for no effect and ±100 for the full control effect.

CC(C)=CC1CC(C)CCO1 (stereo not given)
inactive: Potency [1] | Potency [2] | max response [3] 2.02% | Potency [4] | Potency [5] | Potency [6] | Potency [7] | Potency [8] | Potency [9] | Potency [10] | Potency [11] | Potency [12] | Potency [13] | Potency [14] | Potency [15] | Potency [16] | Potency [17] | Potency [18] | Potency [19] | Potency [20]

CCCCCCS
inactive: Potency [1] | Potency [2] | max response [3] 6.5% | Potency [4] | Potency [5] | Potency [6] | Potency [7] | Potency [8] | Potency [9] | Potency [10] | Potency [11] | Potency [12] | Potency [13] | Potency [14] | Potency [15] | Potency [16] | Potency [17] | Potency [18] | Potency [19] | Potency [20]

CC1CCCCC1
inactive: Potency [1] | Potency [2] | max response [3] 5.61% | Potency [4] | Potency [5] | Potency [6] | Potency [7] | Potency [8] | Potency [9] | Potency [10] | Potency [11] | Potency [12] | Potency [13] | Potency [14] | Potency [15] | Potency [16] | Potency [17] | Potency [18] | Potency [19] | Potency [20]

CC(C)CCOCCC(C)C
inactive: Potency [1] | Potency [2] | max response [3] 7.57% | Potency [4] | Potency [5] | Potency [6] | Potency [7] | Potency [8] | Potency [9] | Potency [10] | Potency [11] | Potency [12] | Potency [13] | Potency [14] | Potency [15] | Potency [16] | Potency [17] | Potency [18] | Potency [19] | Potency [20]

[O]=[Zr]
inactive: Potency [1] | Potency [2] | max response [3] 1.9% | Potency [4] | Potency [5] | Potency [6] | Potency [7] | Potency [8] | Potency [9] | Potency [10] | Potency [11] | Potency [12] | Potency [13] | Potency [14] | Potency [15] | Potency [16] | Potency [17] | Potency [18] | Potency [19] | Potency [20]

CCCCCCCC/C=C/CCCOC(C)=O
inactive: Potency [1] | Potency [2] | max response [3] 4.7% | Potency [4] | Potency [5] | Potency [6] | Potency [7] | Potency [8] | Potency [9] | Potency [10] | Potency [11] | Potency [12] | Potency [13] | Potency [14] | Potency [15] | Potency [16] | Potency [17] | Potency [18] | Potency [19] | Potency [20]

Cn1cccc1
inactive: Potency [1] | Potency [2] | max response [3] 10.4% | Potency [4] | Potency [5] | Potency [6] | Potency [7] | Potency [8] | Potency [9] | Potency [10] | Potency [11] | Potency [12] | Potency [13] | Potency [14] | Potency [15] | Potency [16] | Potency [17] | Potency [18] | Potency [19] | Potency [20]

Cc1ccc(O)cn1
inactive: Potency [1] | Potency [2] | max response [3] -9.02% | Potency [4] | Potency [5] | Potency [6] | Potency [7] | Potency [8] | Potency [9] | Potency [10] | Potency [11] | Potency [12] | Potency [13] | Potency [14] | Potency [15] | Potency [16] | Potency [17] | Potency [18] | Potency [19] | Potency [20]

CCC(C)c1ccccc1 (stereo not given)
inactive: Potency [1] | Potency [2] | max response [3] 6.63% | Potency [4] | Potency [5] | Potency [6] | Potency [7] | Potency [8] | Potency [9] | Potency [10] | Potency [11] | Potency [12] | Potency [13] | Potency [14] | Potency [15] | Potency [16] | Potency [17] | Potency [18] | Potency [19] | Potency [20]

C=CC(C)(CCC=C(C)C)OC(=O)/C=C/c1ccccc1 (stereo not given)
inactive: Potency [1] | Potency [2] | max response [3] -2.78% | Potency [6] | Potency [9] | Potency [14] | Potency [15] | Potency [16] | Potency [18] | Potency [20]
active: Potency [4] 27.5 µM | Potency [5] 27.5 µM | Potency [7] 38.9 µM | Potency [8] 43.6 µM | Potency [10] 38.9 µM | Potency [11] 27.5 µM | Potency [12] 43.6 µM | Potency [13] 38.9 µM | Potency [17] 27.5 µM | Potency [19] 43.6 µM

C=CC(=C)CCC=C(C)C
inactive: Potency [1] | Potency [2] | max response [3] 8.59% | Potency [4] | Potency [5] | Potency [6] | Potency [7] | Potency [8] | Potency [9] | Potency [10] | Potency [11] | Potency [12] | Potency [13] | Potency [14] | Potency [15] | Potency [16] | Potency [17] | Potency [18] | Potency [19] | Potency [20]

COC(=O)[C@]1(C)CCC[C@@]2(C)[C@H]1CC=C1C=C(C(C)C)CC[C@@H]12
inactive: Potency [1] | Potency [2] | max response [3] -2.95% | Potency [6] | Potency [9] | Potency [14] | Potency [15] | Potency [16] | Potency [18] | Potency [20]
active: Potency [4] 38.9 µM | Potency [5] 24.5 µM | Potency [7] 24.5 µM | Potency [8] 24.5 µM | Potency [10] 38.9 µM | Potency [11] 24.5 µM | Potency [12] 24.5 µM | Potency [13] 38.9 µM | Potency [17] 38.9 µM | Potency [19] 38.9 µM
